Most compounds without a hit are left out; they make up all but 19% or so of the library.
HT1080 IDH1KD tx: qHTS for induction of synthetic lethality in tumor cells producing 2HG: qHTS for the HT-1080-IDH1KD cell line. Potency, µM (series often up to 46.1 µM), without a hit: at the top dose activity, negative = toxicity, usual class: cytotoxic. HT-1080 IDH1 knockdown viability, ATP luminescence, 48 h. AID 686971, 2013. 2% of 360,000 active;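 also: potency is read from the fitted curve at half-maximal effect; 0% = DMSO wells and -100% = cell-free medium wells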
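Viability of IDH1-knockdown HT-1080 fibrosarcoma cells was assessed by CellTiter-Glo after 48 h at 37 °C with titrated compound; concentration-effect curves were classified by fit quality and response size.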
ELG1 repair inh: qHTS screen for small molecules that inhibit ELG1-dependent DNA repair in human embryonic kidney (HEK293T) cells expressing luciferase-tagged ELG1; AID 504467, 2011; Potency, µM (series often up to 46.1 µM), for the others: at the highest dose activity change, negative = inhibition, hits mostly inhibitors; HEK293T ELG1-luciferase reporter, luminescence, 16 h; DNA damage induced by 5-fluorouridine; 2.3% of 330,000 active; also: potency is read from the fitted curve at half-maximal effect; nearly all actives have a fitted effect of over 55% in size
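Cells (2,000 per well) received 5-fluorouridine plus test compound or DMSO and were incubated 16 hr at 37 °C, 5% CO2. Luciferase activity was read by luminescence 30 min after ONE-Glo addition; signal suppression marked inhibition of damage-induced ELG1 function.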
IL-1B inflam inh: qHTS for Inhibitors of Inflammasome Signaling: IL-1-beta AlphaLISA Primary Screen; 4.7% of 360,000 active; THP-1 LPS/ATP IL-1B secretion, AlphaLISA, 16 h; active compounds read low; AID 743279, 2014; activity change, % at 57.5 µM; in the data active = activity change below about -50%; inconclusive = mostly about -30% to -49%
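THP-1 cells pretreated 1 hr with compounds (up to 57.5 uM final), then stimulated with LPS (250 ng/mL final) plus ATP (1.25 mM final); secreted IL-1B measured by AlphaLISA after 16 hr, decreased signal indicating inhibition.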
DT40 TDP1 CPT: qHTS for Inhibitors of human tyrosyl-DNA phosphodiesterase 1 (TDP1): qHTS in cells in presence of CPT; chicken DT40 Tdp1-/-;hTDP1 cells + 20 nM CPT, ATP luminescence, 48 h; Potency, µM (series often up to 46.2 µM), for inactives: at the top dose activity change, negative = growth inhibition, hits mostly inhibitors; 12% of 420,000 active; also: potency is read from the fitted curve at half-maximal effect; nearly all actives have a fitted effect of over 55% in size
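Cell growth measured by CellTiter-Glo luminescence after a minimum 48 h, 37 C compound exposure with 20 nM CPT in Tdp1-knockout DT40 cells stably expressing hTDP1, seeded 400/well; qHTS titration format.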
DT40 TDP1 no CPT: qHTS for Inhibitors of human tyrosyl-DNA phosphodiesterase 1 (TDP1): qHTS in cells in absence of CPT; DT40 Tdp1-/- hTDP1 cells, no CPT, ATP luminescence, 48 h; Potency, µM (series often up to 46.2 µM), for inactives: top-dose activity change, negative = growth inhibition, most hits filed as inhibitors; 15% of 420,000 active; AID 686978, 2013; also: potency is read from the fitted curve at half-maximal effect; nearly all actives have a fitted effect of over 55% in size
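Chicken DT40 Tdp1-/- cells stably complemented with human TDP1 were seeded at 400 cells/well with DMSO in place of 20 nM camptothecin. After compound pinning, cells grew at least 48 hr at 37 °C; viability read by CellTiter-Glo luminescence.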
HT1080NT lethal: qHTS for induction of synthetic lethality in tumor cells producing 2HG: qHTS for the HT-1080-NT fibrosarcoma cell line; HT-1080-NT fibrosarcoma viability, CellTiter-Glo ATP luminescence, 48 h; Potency, µM (titrated, usually from 46.1 µM), for inactives: at the top dose activity, negative = less viability, usual class: cytotoxic; 1.6% of 360,000 active; AID 686970, 2013;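 also: NT is the 2HG producing partner of a matched IDH1 knockdown line; potency is read from the fitted curve at half-maximal effect; 0% = DMSO-treated cells and -100% = media-only wells without cells; nearly all actives have a fitted effect of over 55% in size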
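Luminescent CellTiter-Glo readout after 48 hours of compound exposure at 37 degrees C defined viability of HT-1080-NT cells. Activity was normalized to DMSO wells and cell-free media wells; concentration-response curves were fitted and assigned curve classes.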
* marks the source's active call; other numbers are inactive results; ? = inconclusive; . = no result shown. Unless noted, calls follow the shape of the dose curve; as a rule, active = well fitted curve in the direction sought with a large enough effect; inconclusive = small, poorly fitted or top-dose-only effect, or another doubt; inactive = no such curve, though single readings can be large; an effect the other way counts as inactive or inconclusive. Unless noted, % is scaled to controls: 0 for no effect and ±100 for the full control effect.

SMILES	HT1080 IDH1KD tx	ELG1 repair inh	IL-1B inflam inh	DT40 TDP1 CPT	DT40 TDP1 no CPT	HT1080NT lethal
CC1(C(=O)NCc2ccccc2Br)CCN1Cc1ccc(-c2ccccn2)cc1 (stereo not given)	?	.	-29	15µM*	18µM*	?
CCOP(=O)(OCC)c1nc(-c2ccc(Cl)cc2Cl)oc1N1CCCCC1	23µM*	?	-113*	12µM*	18µM*	18µM*
O=C(Cc1ccccc1[N+](=O)[O-])c1ccc2c(c1)OCO2	19%	.	-4	-1%	-18%	15%
O=C(Nc1ccc2c(c1)OCCO2)C(c1ccc(C(F)(F)F)cc1)n1c(=O)c(-c2cc3ccccc3[nH]2)nc2ccccc21 (stereo not given)	16µM*	.	-8	?	?	?
CC(=O)N1N=C(c2c(-c3ccccc3)c3cc(C)ccc3[nH]c2=O)CC1c1ccco1 (stereo not given)	-20%	23µM*	?	?	?	-16%
C[C@H]1CN([C@@H](C)CO)S(=O)(=O)c2ccc(C#CC3CC3)cc2O[C@H]1CN(C)C(=O)c1cccnc1	-5%	.	-1	0%	-22%	-14%
CCCc1nc2ccccc2c(C(=O)OCC(=O)Nc2c(C)n(C)n(-c3ccccc3)c2=O)c1CC	-8%	?	15	?	16µM*	-8%
CCN(CC)S(=O)(=O)c1ccc(C)c(C)c1	16%	1%	6	-1%	-12%	6%
CCCCC(=O)Nc1cccc(-c2nnc(-c3ccccc3)o2)c1	?	?	?	23µM*	23µM*	?
COC(=O)c1ccc(Oc2cc(C)nc(SC)n2)cc1	5.8µM*	?	0	4.1µM*	2.9µM*	?
CCN1C(=O)[C@H]2[C@@H](c3ccc(-c4cccc(Cl)c4)c(OC)c3)N[C@@](CC(C)C)(C(=O)OC)[C@H]2C1=O	0%	-13%	-61*	?	?	-12%
CCc1c(C)sc2nc3c(C(=O)N4CCOCC4)cc(C(=O)c4cc(F)ccc4O)cn3c(=O)c12	?	?	-76*	23µM*	16µM*	-22%
CCOc1ccc(C(CC(=O)O)NC(=O)Cc2ccc(Cl)cc2)cc1 (stereo not given)	-2%	0%	15	16%	4%	1%
CSCc1ccc(C(=O)NC2CC(C)(C)Cc3c2cnn3-c2ccc(F)cc2)o1 (stereo not given)	-19%	-3%	?	?	-30%	-8%
Cc1ccc2c(CC(=O)Nc3cccc(Cl)c3C)coc2c1	.	.	.	-6%	1%	.
COc1ccc(NC(=O)CN2C(=O)C(c3ccc(C(C)(C)C)cc3)=NC2(C)C)cc1Cl	.	.	.	-12%	-22%	.
CCOC(=O)c1ccc(NC(=O)N2CCN(CCc3ccccc3)CC2)cc1	?	0%	-16	-19%	?	-42%
Cc1ccc(CCNC(=O)CCSCc2ccccc2F)cc1	.	.	.	-5%	-10%	.
O=C(CC1C(=O)NCCN1C(=O)Nc1ccccc1)Nc1cc(Cl)cc(Cl)c1 (stereo not given)	26µM*	-4%	?	-3%	-1%	16µM*
COC(=O)[C@]1(CC(C)C)N[C@H](c2ccc(-c3ccc(Cl)c(Cl)c3)cc2)[C@@H]2C(=O)N(C)C(=O)[C@@H]21	15%	-16%	?	?	18µM*	0%
CC(C)(C)OC(=O)NCc1ccc(NC(=O)c2nc[nH]c2C(=O)Nc2cc(Br)ccc2F)cc1	14%	.	?	10µM*	13µM*	27%
CC(C)C[C@@H]1CN(CCCC[C@H]2CNC(=O)C(=O)N2CCC2CCCCC2)C(=O)C(=O)N1Cc1ccccc1	?	.	?	3%	-3%	?
COc1ccccc1-c1nc2ccccc2nc1-c1ccccc1OC	2%	-26%	8	?	?	8%
